From PubChem
The list is not random: actives were taken first. Their share in the collection is about 21%.
Pf growth 48h = P. falciparum growth inhibition at 48 hours (one generation); 310,000 tested, 5.9% active; Potency, µM (series often up to 28.7 µM), most hits filed as inhibitors; P. falciparum luciferase growth in erythrocytes, 48 h
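Growth was read as firefly luciferase luminescence after a 48 h, 37 C, 5% CO2 exposure of compounds to reporter-bearing P. falciparum cultures (0.1% parasitemia, 2% hematocrit final) in Albumax-supplemented RPMI 1640.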
SARS PLpro yeast = blocks SARS-CoV papain-like protease in a yeast assay. S. cerevisiae expressing SARS-CoV PLpro, growth rescue. Potency, µM (highest dose often 32.9 µM), actives largely listed as activators. 330,000 tested, 0.19% active. AID 485353; calls by dose curve; note: nearly all actives have a fitted effect of over 55% in size
Shiga inhibitor = inhibitors of Shiga toxin in Vero cells. Vero cells, Shiga toxin protein synthesis inhibition reporter. inhibition, % at 38.7 µM. 290,000 tested, 9.2% active. AID 2315; in the data active = inhibition mostly above about 28%, no sharp cut-off; inactive = mostly below about 43%
Pf growth 96h = P. falciparum growth inhibition at 96 hour, primary screen for plastid delayed-death inhibitors; P. falciparum luciferase reporter growth, 96 h; Potency, µM (highest dose often 28.7 µM), hits mostly inhibitors; 320,000 tested, 6.9% active; AID 504834
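Readout is luminescence from an integrated firefly luciferase in P. falciparum. Red cells, 2% hematocrit and 0.05% parasitemia final, were cultured with compound through two parasite generations (96 hours) at 37 C, 5% CO2.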
Cycloheximide cs = counter-screen for Shiga toxin inhibitors: cycloheximide protein synthesis inhibition; cell reporter, cycloheximide protein synthesis inhibition counterscreen; max response, %; 300,000 tested, 12% active; AID 2314; in the data active = max response mostly above about 13%, no sharp cut-off; inactive = mostly below about 14%; note: read at 38.3 µM for the half of the compounds with a filed dose
NS1 inh = influenza NS1 inhibition | 270,000 tested, 0.4% active | AID 2326 | Potency, µM (series often up to 46.1 µM); calls by dose curve; note: actives are rising curves; nearly all actives have a fitted effect of over 50% in size
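Growth recovery, yeast-based: influenza A NS1 expressed in S. cerevisiae causes slow growth, and suppressors are detected by OD600. The parent strain without NS1 is used as positive control.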
Large screens that a line does not name were inactive. Unless noted, calls come from the whole dose curve; as a rule, active = well fitted inhibition curve with a large enough effect; inconclusive = small, poorly fitted or top-dose-only effect, or another doubt; inactive = no such curve, though single readings can be large or run the other way.

COc1cccc(/C=N/NC(=O)C(=O)N2CCCC2)c1O	Pf growth 48h inconclusive, SARS PLpro yeast inconclusive, Shiga inhibitor active, Cycloheximide cs 61
Cc1ccc[n+](CC(=O)Nc2cc(C(F)(F)F)ccc2Cl)c1	Pf growth 48h inconclusive, Pf growth 96h inconclusive
CSc1nc(N)c(N=Nc2ccc([As](=O)(O)O)cc2)c(=O)[nH]1	Pf growth 48h 2.6µM, Pf growth 96h inconclusive
O=C(NCc1ccccc1Br)c1ccncc1	none
CC(=O)NCCc1cc2ccc(C)c(C)c2[nH]c1=O	none
COc1cccc(-c2ccc(SCC(=O)c3ccccc3)nn2)c1	Shiga inhibitor 48.1 (no result: NS1 inh)
Cc1ccc(-c2nn(Cc3ccccc3)cc2C(=O)N2CCN(c3ccccn3)CC2)cc1	Pf growth 48h 13µM, Pf growth 96h inconclusive (no result: Shiga inhibitor, Cycloheximide cs, NS1 inh)
CC1CCN(CCCNC(=O)c2cc3c(=O)n(C)c4ccccc4c3n2C)CC1	Pf growth 96h 7.4µM (no result: Pf growth 48h)
CC(C)C[C@H](NC(=O)N1c2ccccc2NC(=O)[C@@H]1C(C)C)C(=O)N[C@@H](Cc1ccccc1)C(=O)O	Pf growth 96h inconclusive
COc1ccc(CNC(=O)C2CCC(CNc3c(N4CCC(C)CC4)c(=O)c3=O)CC2)cc1 (stereo not given)	Pf growth 48h inconclusive
COc1ccc(S(=O)(=O)N2CCN(c3ccccc3OC)CC2)cc1OC	Pf growth 96h inconclusive
COc1ccccc1CNS(=O)(=O)c1ccc(-c2cnc(C3CC3)o2)cc1	Pf growth 96h inconclusive
CC(=O)OC1C2CCC1C(N1CCCC1)CC2 (stereo not given)	none (no result: Pf growth 96h)
O=C(N/N=C/c1ccco1)c1ccccc1OCc1ccc(Br)cc1	Shiga inhibitor 118, Pf growth 96h 13µM, Cycloheximide cs 33
Cc1occc1-c1nnc(SCC(=O)c2ccc(F)cc2)o1	Shiga inhibitor 147, Cycloheximide cs 37 (no result: Pf growth 96h)
COc1nc(N(c2ccccc2)c2ccccc2)nc(-n2ccnc2)n1	Pf growth 48h 12µM, Pf growth 96h inconclusive
CS(=O)(=O)N(CC(=O)Nc1ccc(F)c(F)c1)c1cccc([N+](=O)[O-])c1	Pf growth 96h inconclusive
Cc1ccccc1NC(=O)CN1C(=O)CSc2ccc(S(=O)(=O)N3CCCC3)cc21	Pf growth 96h 13µM
Cc1cc(C)n2nc(Sc3ncccc3[N+](=O)[O-])nc2n1	Pf growth 48h inconclusive
COc1ccccc1S(=O)(=O)Cc1ccc(C(=O)NCC(OC)OC)o1	none
Cc1ncc([N+](=O)[O-])n1CC(=O)Nc1ccc(F)c(Cl)c1	Pf growth 48h inconclusive
C=C(C)CSc1nnc([C@@H](N)Cc2ccccc2)o1	Pf growth 96h inconclusive, Cycloheximide cs 18
CCC(CC)NCc1ccc2c(c1)c1ccccc1n2CC	Pf growth 48h inconclusive, Pf growth 96h inconclusive
OCCCNCc1cccc2ccccc12	none
Oc1cc[c]([Hg][Cl])cc1	Pf growth 48h 1.9µM, Pf growth 96h 1.5µM (no result: SARS PLpro yeast, Shiga inhibitor, Cycloheximide cs, NS1 inh)
CCn1cc(C(=O)O)c(=O)c2cnc(N3CCN(C(=S)Nc4ccccc4)CC3)nc21	Pf growth 48h 0.12µM, Pf growth 96h inconclusive, NS1 inh inconclusive
O=C(O)c1ccc(NC(=O)c2cn(-c3ccccc3)nc2-c2cccc(Cl)c2)cc1	Pf growth 96h 12µM
CCn1c(C)nc2cc(C(=O)N/N=C/c3cccc(OC)c3O)ccc21	Pf growth 48h inconclusive, Shiga inhibitor 60, Pf growth 96h inconclusive
Cc1ccc(OCC(O)CNC(C)c2ccccc2)cc1C (stereo not given)	Pf growth 48h inconclusive, Pf growth 96h inconclusive
O=C(/C=C/c1ccccc1)CC(O)(c1ccccc1)C(F)(F)F (stereo not given)	Pf growth 96h inconclusive (no result: Pf growth 48h)
CCN(CC)CCOCCOC(=O)C1(c2ccccc2)CCCC1	Pf growth 48h 3µM, Pf growth 96h 3.4µM (no result: SARS PLpro yeast, Shiga inhibitor, Cycloheximide cs)
CC1Cc2ccccc2N1CC(=O)NC(=O)NC1CCCCC1 (stereo not given)	Pf growth 48h inconclusive
O=C(NC(=S)Nc1nc(-c2ccccc2)cs1)c1cncc(Br)c1	Pf growth 48h inconclusive, Pf growth 96h inconclusive
CC(NC(=O)COC(=O)c1cc2ccccc2cc1O)c1ccccc1 (stereo not given)	none (no result: Shiga inhibitor, Cycloheximide cs, NS1 inh)
CCC(=O)N/C(N)=N/c1nc(C)c2cc(OC)ccc2n1	Pf growth 48h 3.3µM, Shiga inhibitor 71, Cycloheximide cs 23
CCCCCCCCCCCCCCCC[N+](C)(C)CC	Pf growth 48h 3.29µM, Pf growth 96h 2.62µM (no result: SARS PLpro yeast, Shiga inhibitor, Cycloheximide cs, NS1 inh)
COc1ccc(/C=C/C(=O)O)cc1	none (no result: NS1 inh)
COc1ccc(N(C(=O)c2cnccn2)C(C(=O)NC2CCCCC2)c2ccc(O)cc2)cc1 (stereo not given)	Pf growth 96h inconclusive
Cc1ccc(-n2ncc3c(N4CCCC(C)C4)ncnc32)c(C)c1 (stereo not given)	Shiga inhibitor 82.6, Cycloheximide cs 64.9
Cc1nnc(NC(=O)c2ccc(S(=O)(=O)C(F)F)cc2)s1	Cycloheximide cs 27
CCOC(=O)[C@H]1[C@H]2COc3ccc(C)cc3[C@@H]2N2C(=O)c3cc(F)c(F)cc3NC(=O)[C@@]12C	Pf growth 48h 12µM, Pf growth 96h inconclusive (no result: Shiga inhibitor, Cycloheximide cs, NS1 inh)
Cc1ccc(-n2nnc3ccccc3c2=O)cc1C	Shiga inhibitor 100, Cycloheximide cs 50
Nc1ccccc1-c1nc2ccccc2c(=O)o1	Shiga inhibitor 29, Pf growth 96h inconclusive, Cycloheximide cs 18
CCCn1nc(C(=O)NNC(=O)CCCOc2ccc(C)cc2)c2ccccc2c1=O	SARS PLpro yeast inconclusive
COc1cc(NC(=O)CN2C(=O)COc3ccc(S(=O)(=O)N4CCCCC4)cc32)cc(OC)c1	Pf growth 48h inconclusive, Pf growth 96h 10µM
CCn1c(COc2ccc3c(c2)CCCC3)nnc1SCC(=O)Nc1ccc(C(=O)OC)cc1	Pf growth 96h 9.28µM
S=C1Cc2ccccc2C(c2ccc(Cl)cc2)N1 (stereo not given)	NS1 inh inconclusive (no result: Pf growth 48h)
CC1(c2ccc(Cl)cc2)NC(=O)N(CC(=O)Nc2ccc(N3CCCCC3)cc2)C1=O (stereo not given)	none (no result: Shiga inhibitor, Cycloheximide cs, NS1 inh)
O=C(Oc1ccc(-c2cnc3ccccc3n2)cc1)c1cccc([N+](=O)[O-])c1	Shiga inhibitor 41.4, Cycloheximide cs 25.6
COc1cc(C(=O)N/N=C/c2sc(=O)n(-c3ccccc3)c2Cl)cc(OC)c1OC	Cycloheximide cs 19
O=C(Nc1ccccc1Oc1cccnc1)C1CCCN(Cc2ccc(F)cc2)C1 (stereo not given)	Pf growth 48h inconclusive, NS1 inh inconclusive
COc1ccccc1-n1c(O)c(/C=N/N2CCCCC2)c(=O)n(-c2ccccc2OC)c1=S	Shiga inhibitor 33.2
Clc1ccc([C@H](Cn2ccnc2)OCc2csc3c(Cl)cccc23)c(Cl)c1	Pf growth 48h inconclusive, Pf growth 96h 5.73µM (no result: SARS PLpro yeast, Shiga inhibitor, Cycloheximide cs, NS1 inh)
COc1ccc(C2N(S(=O)(=O)c3ccccc3)CCN2S(=O)(=O)c2ccc(C)cc2)cc1 (stereo not given)	SARS PLpro yeast inconclusive, Pf growth 96h 9.3µM (no result: Pf growth 48h)
O=C(NCc1ccco1)c1ccc(N2CCCCC2)c([N+](=O)[O-])c1	Pf growth 48h 8.3µM, Shiga inhibitor 41, Pf growth 96h 6.6µM, Cycloheximide cs 20
